The results in this text go back to ChEMBL document CHEMBL1961873, “Compounds: GSK PKIS; Assays: Nanosyn kinase panel” (2012).

The target in assay [1] is T1, Tyrosine-protein kinase ITK/TSK (Homo sapiens) (UniProt Q08881).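 Note: values are mean percent inhibition of ITK from the GSK PKIS screen.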
T1 sequence (whole entry): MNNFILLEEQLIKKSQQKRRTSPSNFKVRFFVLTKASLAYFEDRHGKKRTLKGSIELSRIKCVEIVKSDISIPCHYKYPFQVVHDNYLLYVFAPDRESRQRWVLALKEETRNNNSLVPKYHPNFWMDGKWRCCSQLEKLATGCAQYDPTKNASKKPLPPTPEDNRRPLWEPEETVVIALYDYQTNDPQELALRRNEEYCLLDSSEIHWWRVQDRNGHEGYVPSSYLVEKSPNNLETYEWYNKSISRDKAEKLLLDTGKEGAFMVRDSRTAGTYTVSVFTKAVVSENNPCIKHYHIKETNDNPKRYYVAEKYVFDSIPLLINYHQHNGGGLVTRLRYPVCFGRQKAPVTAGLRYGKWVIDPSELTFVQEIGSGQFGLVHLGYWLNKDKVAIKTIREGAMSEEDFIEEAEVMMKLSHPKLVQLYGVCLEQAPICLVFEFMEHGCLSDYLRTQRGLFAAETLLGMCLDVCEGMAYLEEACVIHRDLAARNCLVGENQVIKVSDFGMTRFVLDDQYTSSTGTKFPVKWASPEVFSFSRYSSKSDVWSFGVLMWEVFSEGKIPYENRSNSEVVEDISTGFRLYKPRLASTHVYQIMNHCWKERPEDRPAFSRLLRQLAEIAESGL
Conditions: at 1 µM.

The target in assay [2] is Tyrosine-protein kinase JAK1 (Homo sapiens) (UniProt P23458). To be noted: at 0.1 µM.
Assay [3] shares this target. To be noted: at 1 µM.
The target of assay [4] is Tyrosine-protein kinase JAK2 (Homo sapiens) (UniProt O60674). To be noted: at 0.1 µM.
The target is the same in assay [5]. Conditions: at 1 µM.
Assay [6] concerns the target T2, Tyrosine-protein kinase JAK3 (Homo sapiens) (UniProt P52333).
T2 sequence (whole entry): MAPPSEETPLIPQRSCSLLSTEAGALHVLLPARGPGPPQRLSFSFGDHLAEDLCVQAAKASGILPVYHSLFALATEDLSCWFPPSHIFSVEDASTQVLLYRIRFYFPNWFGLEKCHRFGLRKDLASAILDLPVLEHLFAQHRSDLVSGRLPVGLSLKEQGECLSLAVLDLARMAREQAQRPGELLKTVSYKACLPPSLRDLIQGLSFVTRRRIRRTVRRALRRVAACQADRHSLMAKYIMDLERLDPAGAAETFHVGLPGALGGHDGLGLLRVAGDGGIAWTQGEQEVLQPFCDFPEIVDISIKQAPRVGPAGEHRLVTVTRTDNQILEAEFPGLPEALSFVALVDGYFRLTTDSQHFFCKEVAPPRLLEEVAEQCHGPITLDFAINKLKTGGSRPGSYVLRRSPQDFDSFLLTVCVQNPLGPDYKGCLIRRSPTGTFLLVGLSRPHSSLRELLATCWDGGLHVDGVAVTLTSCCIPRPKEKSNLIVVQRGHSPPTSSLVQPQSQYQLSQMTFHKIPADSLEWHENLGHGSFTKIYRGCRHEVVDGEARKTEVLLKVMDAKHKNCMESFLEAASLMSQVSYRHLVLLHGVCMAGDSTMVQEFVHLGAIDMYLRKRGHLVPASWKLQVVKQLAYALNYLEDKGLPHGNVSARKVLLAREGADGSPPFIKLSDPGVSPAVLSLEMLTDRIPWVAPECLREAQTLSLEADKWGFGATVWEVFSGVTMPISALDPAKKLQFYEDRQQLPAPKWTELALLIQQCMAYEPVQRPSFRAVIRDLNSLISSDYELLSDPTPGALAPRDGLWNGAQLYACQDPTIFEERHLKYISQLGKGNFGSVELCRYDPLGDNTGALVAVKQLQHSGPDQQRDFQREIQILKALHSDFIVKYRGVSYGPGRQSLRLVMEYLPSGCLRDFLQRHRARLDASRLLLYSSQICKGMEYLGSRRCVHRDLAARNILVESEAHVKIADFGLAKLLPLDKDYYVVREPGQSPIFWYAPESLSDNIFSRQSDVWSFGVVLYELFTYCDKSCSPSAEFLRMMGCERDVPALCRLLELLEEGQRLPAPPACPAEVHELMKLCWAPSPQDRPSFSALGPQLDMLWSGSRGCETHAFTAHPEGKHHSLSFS
To be noted: at 0.1 µM.

The target of assay [7] is T2, Tyrosine-protein kinase JAK3 (Homo sapiens). To be noted: at 1 µM.
The target in assay [8] is Vascular endothelial growth factor receptor 2 (Homo sapiens) (UniProt P35968). Conditions: at 0.1 µM.
For assay [9] the target is unchanged. To be noted: at 1 µM.
Assay [10] addresses Mast/stem cell growth factor receptor Kit (Homo sapiens) (UniProt P10721). To be noted: at 0.1 µM.
Assay [11] shares this target. To be noted: at 1 µM.
Assay [12] has as its system Mast/stem cell growth factor receptor Kit (Homo sapiens), P10721 [D816V]. To be noted: at 0.1 µM.
Assay [13] shares this test system. To be noted: at 1 µM.
Assay [14] has as its system Mast/stem cell growth factor receptor Kit (Homo sapiens), P10721 [T670I]. To be noted: at 0.1 µM.
Assay [15] has the same test system. Conditions: at 1 µM.
Assay [16] has as its system Mast/stem cell growth factor receptor Kit (Homo sapiens), P10721 [V560G]. Conditions: at 0.1 µM.
The test system is the same in assay [17]. To be noted: at 1 µM.
Assay [18] has as its target Tyrosine-protein kinase Lck (Homo sapiens) (UniProt P06239). Conditions: at 0.1 µM.
The target is the same in assay [19]. To be noted: at 1 µM.
In assay [20] the target is Leukocyte tyrosine kinase receptor (Homo sapiens) (UniProt P29376). To be noted: at 0.1 µM.
Sequence of Leukocyte tyrosine kinase receptor (Homo sapiens) (P29376 whole entry): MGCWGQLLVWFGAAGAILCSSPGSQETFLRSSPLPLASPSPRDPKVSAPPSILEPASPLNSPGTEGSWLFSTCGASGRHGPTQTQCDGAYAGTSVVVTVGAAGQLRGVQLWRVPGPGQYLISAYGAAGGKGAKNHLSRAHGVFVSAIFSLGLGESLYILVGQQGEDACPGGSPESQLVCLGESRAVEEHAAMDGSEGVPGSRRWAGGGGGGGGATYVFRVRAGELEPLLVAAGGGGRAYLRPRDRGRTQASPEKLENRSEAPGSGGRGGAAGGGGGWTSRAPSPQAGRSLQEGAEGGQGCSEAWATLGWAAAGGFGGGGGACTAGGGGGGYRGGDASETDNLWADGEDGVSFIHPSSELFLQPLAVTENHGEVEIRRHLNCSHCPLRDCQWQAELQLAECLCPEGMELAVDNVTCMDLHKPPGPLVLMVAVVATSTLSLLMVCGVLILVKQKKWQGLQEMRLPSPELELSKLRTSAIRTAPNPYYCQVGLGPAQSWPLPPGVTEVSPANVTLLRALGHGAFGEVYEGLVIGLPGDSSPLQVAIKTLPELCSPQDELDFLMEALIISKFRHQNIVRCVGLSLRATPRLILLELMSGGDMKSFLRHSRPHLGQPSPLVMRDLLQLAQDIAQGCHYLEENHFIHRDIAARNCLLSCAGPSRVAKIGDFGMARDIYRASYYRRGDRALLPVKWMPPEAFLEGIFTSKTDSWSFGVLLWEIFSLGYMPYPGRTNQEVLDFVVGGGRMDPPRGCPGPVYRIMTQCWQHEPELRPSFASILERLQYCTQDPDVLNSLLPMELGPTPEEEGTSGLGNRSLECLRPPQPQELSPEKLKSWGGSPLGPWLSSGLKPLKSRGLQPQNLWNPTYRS

Sequence of Mast/stem cell growth factor receptor Kit (Homo sapiens), P10721 [V560G] (P10721 whole entry V560G): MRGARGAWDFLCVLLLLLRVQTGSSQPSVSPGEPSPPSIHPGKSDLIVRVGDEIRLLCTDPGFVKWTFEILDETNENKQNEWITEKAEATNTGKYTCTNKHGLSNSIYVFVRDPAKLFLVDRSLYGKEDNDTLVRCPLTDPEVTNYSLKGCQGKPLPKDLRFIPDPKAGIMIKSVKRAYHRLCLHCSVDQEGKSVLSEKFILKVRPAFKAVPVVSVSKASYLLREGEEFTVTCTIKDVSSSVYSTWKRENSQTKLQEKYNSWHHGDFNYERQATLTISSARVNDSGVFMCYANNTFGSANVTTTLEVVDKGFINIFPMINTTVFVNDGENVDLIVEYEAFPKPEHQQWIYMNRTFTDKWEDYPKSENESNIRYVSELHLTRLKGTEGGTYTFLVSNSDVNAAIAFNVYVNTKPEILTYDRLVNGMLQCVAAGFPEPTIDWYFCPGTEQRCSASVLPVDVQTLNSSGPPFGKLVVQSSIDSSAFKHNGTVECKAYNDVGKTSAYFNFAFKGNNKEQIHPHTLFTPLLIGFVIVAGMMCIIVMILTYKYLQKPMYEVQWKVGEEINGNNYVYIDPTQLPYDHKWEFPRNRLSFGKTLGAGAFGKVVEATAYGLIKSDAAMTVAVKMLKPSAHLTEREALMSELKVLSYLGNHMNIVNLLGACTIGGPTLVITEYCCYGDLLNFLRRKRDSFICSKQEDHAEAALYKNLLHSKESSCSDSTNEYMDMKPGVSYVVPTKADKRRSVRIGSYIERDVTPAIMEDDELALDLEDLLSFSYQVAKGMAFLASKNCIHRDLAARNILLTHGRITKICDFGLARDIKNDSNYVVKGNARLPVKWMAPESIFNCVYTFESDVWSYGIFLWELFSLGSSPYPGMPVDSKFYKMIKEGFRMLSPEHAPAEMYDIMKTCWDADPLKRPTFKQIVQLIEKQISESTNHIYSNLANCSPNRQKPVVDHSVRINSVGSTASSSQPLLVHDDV
Sequence of Tyrosine-protein kinase JAK1 (Homo sapiens) (P23458 whole entry): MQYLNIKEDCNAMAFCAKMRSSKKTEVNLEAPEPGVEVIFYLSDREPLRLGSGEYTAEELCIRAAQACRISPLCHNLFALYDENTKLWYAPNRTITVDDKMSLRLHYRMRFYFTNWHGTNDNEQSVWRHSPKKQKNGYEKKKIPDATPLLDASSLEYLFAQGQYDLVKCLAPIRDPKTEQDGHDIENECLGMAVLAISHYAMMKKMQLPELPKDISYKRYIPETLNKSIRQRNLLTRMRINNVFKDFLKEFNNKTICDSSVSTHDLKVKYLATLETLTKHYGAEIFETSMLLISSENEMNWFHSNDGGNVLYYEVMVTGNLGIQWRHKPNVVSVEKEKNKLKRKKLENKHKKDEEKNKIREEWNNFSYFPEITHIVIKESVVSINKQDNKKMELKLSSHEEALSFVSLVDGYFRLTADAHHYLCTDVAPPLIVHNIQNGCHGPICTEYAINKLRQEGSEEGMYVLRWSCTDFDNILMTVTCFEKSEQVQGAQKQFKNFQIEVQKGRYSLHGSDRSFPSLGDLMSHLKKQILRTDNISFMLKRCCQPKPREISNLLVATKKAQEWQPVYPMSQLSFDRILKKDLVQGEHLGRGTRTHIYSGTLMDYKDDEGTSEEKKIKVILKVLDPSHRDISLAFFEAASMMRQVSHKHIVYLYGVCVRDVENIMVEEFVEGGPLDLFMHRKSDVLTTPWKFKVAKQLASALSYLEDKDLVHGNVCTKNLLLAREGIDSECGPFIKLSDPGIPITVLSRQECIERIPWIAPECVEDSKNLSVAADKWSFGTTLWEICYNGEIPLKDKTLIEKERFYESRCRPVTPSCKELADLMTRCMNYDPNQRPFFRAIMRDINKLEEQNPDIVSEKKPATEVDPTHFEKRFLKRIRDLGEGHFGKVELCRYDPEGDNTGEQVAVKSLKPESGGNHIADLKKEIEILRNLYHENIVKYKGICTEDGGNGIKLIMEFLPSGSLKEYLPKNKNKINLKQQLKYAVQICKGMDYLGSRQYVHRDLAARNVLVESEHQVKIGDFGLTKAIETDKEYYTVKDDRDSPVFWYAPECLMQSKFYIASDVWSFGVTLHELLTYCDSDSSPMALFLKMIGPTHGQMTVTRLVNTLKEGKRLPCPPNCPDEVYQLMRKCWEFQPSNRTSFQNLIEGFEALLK
Sequence of Mast/stem cell growth factor receptor Kit (Homo sapiens) (P10721 whole entry): as the sequence (P10721 whole entry V560G) above, with G560V counted along it
Sequence of Mast/stem cell growth factor receptor Kit (Homo sapiens), P10721 [D816V] (P10721 whole entry D816V): as the sequence (P10721 whole entry V560G) above, with G560V, D816V counted along it
Sequence of Tyrosine-protein kinase Lck (Homo sapiens) (P06239 2-509 limits assumed): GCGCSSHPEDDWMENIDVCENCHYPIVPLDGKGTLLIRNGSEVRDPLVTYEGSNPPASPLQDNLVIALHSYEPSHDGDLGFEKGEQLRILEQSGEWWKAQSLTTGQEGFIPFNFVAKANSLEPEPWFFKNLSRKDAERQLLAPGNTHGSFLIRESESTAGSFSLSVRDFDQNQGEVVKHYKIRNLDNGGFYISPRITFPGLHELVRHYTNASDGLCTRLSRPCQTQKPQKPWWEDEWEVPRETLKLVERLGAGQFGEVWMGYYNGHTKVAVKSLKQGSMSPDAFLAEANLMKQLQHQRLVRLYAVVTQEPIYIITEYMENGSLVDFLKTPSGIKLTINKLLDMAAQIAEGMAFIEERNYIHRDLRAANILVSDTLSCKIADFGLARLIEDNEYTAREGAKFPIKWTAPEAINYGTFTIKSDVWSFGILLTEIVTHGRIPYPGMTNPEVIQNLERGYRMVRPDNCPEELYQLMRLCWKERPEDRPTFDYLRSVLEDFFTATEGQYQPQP
Sequence of Tyrosine-protein kinase JAK2 (Homo sapiens) (O60674 whole entry): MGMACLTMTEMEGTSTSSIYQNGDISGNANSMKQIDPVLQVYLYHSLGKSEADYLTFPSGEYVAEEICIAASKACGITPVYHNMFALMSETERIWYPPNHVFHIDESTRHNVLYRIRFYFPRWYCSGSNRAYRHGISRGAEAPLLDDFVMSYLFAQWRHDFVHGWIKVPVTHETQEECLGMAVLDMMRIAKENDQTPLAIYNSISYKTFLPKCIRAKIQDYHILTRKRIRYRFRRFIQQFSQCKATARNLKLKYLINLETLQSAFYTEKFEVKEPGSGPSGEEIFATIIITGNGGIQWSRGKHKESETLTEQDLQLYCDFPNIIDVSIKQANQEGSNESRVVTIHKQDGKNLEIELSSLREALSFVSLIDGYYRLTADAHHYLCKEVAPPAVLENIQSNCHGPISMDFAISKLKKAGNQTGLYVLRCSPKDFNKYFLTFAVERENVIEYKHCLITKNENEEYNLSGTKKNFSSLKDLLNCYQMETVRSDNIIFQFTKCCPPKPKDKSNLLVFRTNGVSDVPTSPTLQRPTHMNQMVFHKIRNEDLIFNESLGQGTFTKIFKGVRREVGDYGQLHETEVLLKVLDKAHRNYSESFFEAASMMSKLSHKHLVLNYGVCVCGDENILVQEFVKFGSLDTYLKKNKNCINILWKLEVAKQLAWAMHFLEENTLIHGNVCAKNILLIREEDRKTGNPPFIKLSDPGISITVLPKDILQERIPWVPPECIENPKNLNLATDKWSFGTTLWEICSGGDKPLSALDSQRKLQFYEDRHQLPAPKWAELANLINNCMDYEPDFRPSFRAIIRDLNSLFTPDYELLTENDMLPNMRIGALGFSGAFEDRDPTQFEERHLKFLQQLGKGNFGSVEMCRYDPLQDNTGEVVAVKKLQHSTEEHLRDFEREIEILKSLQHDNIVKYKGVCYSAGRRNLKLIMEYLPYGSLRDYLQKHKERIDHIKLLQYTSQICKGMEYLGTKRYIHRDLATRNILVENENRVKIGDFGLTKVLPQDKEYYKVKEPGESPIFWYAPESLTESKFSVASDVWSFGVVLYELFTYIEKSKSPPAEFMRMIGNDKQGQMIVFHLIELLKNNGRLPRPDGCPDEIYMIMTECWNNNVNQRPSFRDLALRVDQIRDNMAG
Sequence of Mast/stem cell growth factor receptor Kit (Homo sapiens), P10721 [T670I] (P10721 whole entry T670I): as the sequence (P10721 whole entry V560G) above, with G560V, T670I counted along it

One may read the inhibition as the drop in the measured response relative to a control, in per cent. Consider `O=C1Nc2ccccc2/C1=C/Nc1ccc(-n2cncn2)cc1`, for which the inhibition is 4.51% in [1]; 5.01% in assay [2]; 29.9% in assay [3]; 0.53% in [4]; 0.69% in [5]; -1.1% in assay [6]. The inhibition in assay [7] amounted to 6.49%; in assay [8], 7.9%; in [9] it was 37.3%; in assay [10] it was 21.5%; in assay [11], 75.9%; in assay [12], 4.37%. In addition, the inhibition is 8.01% in [13]; 8.82% in assay [14]; 47.4% in [15]; -2.32% in assay [16]; 10.2% in assay [17]; 3.98% in [18]. Besides, the inhibition in assay [19] stood at 9.02%; in [20], 3.3%.
In the case of `CN(C)CCCNc1nccc(-c2c(-c3ccc(F)cc3)nn3cc(C(F)(F)F)ccc23)n1`, the inhibition in assay [1] was -1.31%; in assay [2], 0.29%; in assay [3], -0.9%; in assay [4], 0.65%; in assay [5] it was 3.68%; in assay [6], -2.83%. Besides, the inhibition was -1.89% in assay [7]; 6.32% in assay [8]; 11.3% in assay [9]; 3.48% in assay [10]; 2.1% in assay [11]; 1.94% in assay [12]. Besides, the inhibition was -0.31% in assay [13]; 0.09% in assay [14]; 0.14% in assay [15]; 6.47% in [16]; 4.04% in assay [17]; -2.05% in assay [18]. For the same compound, the inhibition in assay [19] was 3.17%; in [20], 1.9%.
With `O=C1NC(=O)C(c2cccc(Cl)c2)=C1Nc1ccc(Cl)c(C(=O)O)c1`, the inhibition in assay [1] was 0.9%; in [2], 4.75%; in assay [3], 13.7%; in assay [4], 0.64%; in assay [5], 0.7%; in assay [6] it was -0.9%. Moreover, the inhibition in assay [7] came to 9.29%; in [8] it was 6.04%; in assay [9], 23.5%; in assay [10], 6.54%; in assay [11], 5.28%; in assay [12] it was 1.8%. The inhibition turned out to be 5.8% in assay [13]; 2.83% in assay [14]; 4.22% in [15]; 1% in assay [16]; 6.94% in [17]; 1.82% in [18]. Besides, the inhibition in assay [19] was 0.84%; in assay [20], 2.51%.
`CCC(=O)Nc1ccc(C)c(-c2ccc(C(=O)NCC3CC3)cc2)c1`: the inhibition is -0.1% in assay [1]; 2.44% in [2]; 4.69% in assay [3]; 1.7% in assay [4]; 1.15% in [5]; -1.95% in assay [6]. For the same compound, the inhibition in assay [7] is -0.85%; in [8] it was 3.67%; in assay [9], 9.29%; in [10], 4.93%; in assay [11], 4.74%; in assay [12], -1.54%. Besides, the inhibition is 5.31% in assay [13]; 2.5% in [14]; 3.87% in [15]; -0.17% in [16]; -1.72% in assay [17]; 2.57% in assay [18]. The inhibition in assay [19] is 5.27%; in [20], 4.98%.
With `CNC(=O)c1cncc(/C=C/c2c(C)cccc2C)c1`, the inhibition in [1] was -3.29%; in [2], 0.62%; in [3] it was -1.32%; in [4] it was 2.87%; in [5], 2.41%; in [6] it was -3.28%. For the same compound, the inhibition was -0.59% in [7]; 3.77% in assay [8]; 3.51% in assay [9]; 10.7% in assay [10]; 51.7% in [11]; 1.76% in assay [12]. In addition, the inhibition in assay [13] is 0.69%; in [14] it was -0.72%; in assay [15], -0.77%; in assay [16], 3.1%; in assay [17], 17.2%; in assay [18] it was 3.11%. Besides, the inhibition in assay [19] was 30%; in assay [20], -1.27%.
With `CN1CCN(CCCNc2nc3ccc(Oc4ccc(NC(=O)Nc5cc(C(F)(F)F)ccc5F)cc4)cc3[nH]2)CC1`, the inhibition in [1] was -1.94%; in [2] it was 6.45%; in assay [3], 1.78%; in assay [4] it was 3.76%; in [5], 6.4%; in assay [6], -2.58%. Moreover, the inhibition is 0.29% in assay [7]; 38.6% in assay [8]; 71.9% in [9]; 48.5% in assay [10]; 91.9% in assay [11]; -2.19% in assay [12]. Further, the inhibition was 0.02% in [13]; 11.5% in assay [14]; 70.1% in assay [15]; 31.6% in assay [16]; 76.6% in assay [17]; -1.91% in assay [18]. Besides, the inhibition was 7.95% in assay [19] and -0.24% in [20].
Regarding `NC(=O)c1cc(-c2ccc(F)cc2)cc(-c2ccncc2)c1N`, the inhibition in assay [1] was -0.8%; in assay [2], 3.49%; in assay [3], 12.2%; in [4], 1.44%; in assay [5], 1.06%; in assay [6], -0.87%. Further, the inhibition in [7] was -2.1%; in [8] it was 6%; in [9] it was 6.66%; in [10], 11.9%; in assay [11] it was 46.7%; in assay [12] it was 2.24%. The inhibition in assay [13] is 4.8%; in assay [14] it was 4.07%; in assay [15], 8.15%; in [16], -2.86%; in assay [17] it was 1.74%; in assay [18] it was 2.03%. For the same compound, the inhibition came to 7.42% in assay [19] and 3.88% in assay [20].
